Source: PubChem
DYRK1A inh: Dyrk1A (rat) kinase inhibition | 310,000 tested, 0.43% active | Q63470 | ADP-Glo luminescence, NFATc1 peptide | inhibition, % at 12.5 µM; in the data active means inhibition above about 50%;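 further: plate controls were vehicle with enzyme for no effect and no enzyme for full effect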
dFosB activator: activators of mouse delta FosB homodimer. AID 493131. purified delta FosB, TAMRA-CDK5 oligo fluorescence polarization; percent of positive-control signal above neutral wells. activation, % at 25 µM. 340,000 tested, 0.99% active;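 active means mean activation above about 17%, with every replicate also reaching it, limit read from the data, passing the limit was not always enough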
Target sequence (P13346 whole entry, looked up): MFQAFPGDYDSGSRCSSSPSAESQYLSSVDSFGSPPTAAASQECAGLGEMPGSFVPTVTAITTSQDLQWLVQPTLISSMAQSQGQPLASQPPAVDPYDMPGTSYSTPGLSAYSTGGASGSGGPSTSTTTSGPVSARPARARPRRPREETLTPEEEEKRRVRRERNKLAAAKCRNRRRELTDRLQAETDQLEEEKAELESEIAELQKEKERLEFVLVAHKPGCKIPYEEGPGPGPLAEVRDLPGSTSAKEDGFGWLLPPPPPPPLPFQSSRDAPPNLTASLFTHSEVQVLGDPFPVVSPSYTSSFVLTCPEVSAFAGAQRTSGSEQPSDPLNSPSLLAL
Beta2AR agonist: agonists of human beta-2 adrenergic receptor inducing internalization; P07550; Am2.2-beta2AR cells, FAP receptor internalization, flow cytometry; response, % (concentration not given with the values); 340,000 tested, 0.43% active;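 active means response above a set limit, near 3 SD of response in nonfluorescent compounds, cut at about 42% in these data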
A1 inh: inhibitors of the anti-apoptotic protein A1, read as caspase activation; caspase activation, % (concentration not given with the values); 330,000 tested, 0.066% active; MEF A1-2A-BIM cells, Caspase-Glo 3/7 luminescence, 3 h; percent of clofoctol response, vehicle zero;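 active means over half of replicate activation scores above 10%, or exactly half above 10 with the replicate mean above 10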
Dyrk1A artifact: counter-screen for Dyrk1A inhibitors: ADP-Glo luciferase artifacts. shares compounds with DYRK1A inh. ADP-Glo luciferase artifact assay, no Dyrk1A, luminescence. AC50, µM (series often up to 12 µM), without a hit: at the highest dose activity change, negative = inhibition. 1,300 tested, under 10 active. AID 588348;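 active means fitted half-maximal dose AC50 no more than ten times the top valid tested dose, with luminescence dropping as dose rises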
* = called active by the depositor; nt = not tested or not shown; ! = not active in a repeat. Rows were chosen to be rich in hits. Some 1.6% of all compounds tested hit in one or more screens of this group.

SMILES	DYRK1A inh	dFosB activator	Beta2AR agonist	A1 inh	Dyrk1A artifact
COc1ccc(CN2CCN(Cc3ccc(C(F)(F)F)cc3)CC2)cc1	-5	-5	-9	0	nt
COc1ccc(-n2nc(C)cc2Nc2ccccc2C(=O)O)cc1	66*	0	5	0	8%
Cc1ccc(CN2CCN(c3ncccn3)CC2)o1	56*	-7	5	-1	7%
CCC(C)C(NC(=O)c1ccccc1NC(=O)c1ccco1)C(=O)NNC(=O)c1ccc(OC)cc1 (stereo not drawn)	3	14	10	0	nt
CC1(C)Cc2nc3sc4c(SCC(=O)O)ncnc4c3cc2CO1	93*	-9	4	-1	4%
O=C(NCc1cccc(F)c1)C1CCC(=O)N(CC2CCCCC2)C1 (stereo not drawn)	-3	-1	-5	0	nt
COc1ccc2[nH]c3c(c2c1)CCN1C(=O)C(CC(=O)NCCCn2ccnc2)C[C@H](C(=O)N(C(C)C)C(C)C)[C@@]31C (stereo partly drawn)	nt	-5	-2	nt	nt
COc1ccc(C(=O)COc2ccc3ccc(=O)oc3c2)cc1	-5	-14	3	0	nt
COc1ccc2cc(-c3cccnc3)ncc2c1	68*	-2	-3	-11	12%
Cc1ccccc1C(=O)NNC(=O)CCCCC(=O)NNC(=O)c1ccccc1C	66*	3	1	0	12%
O=c1[nH]c2cc([N+](=O)[O-])ccc2c2ccccc12	nt	2	9	nt	nt
CC(C)CN(C(=O)COC(=O)c1cc2ccccc2cc1O)c1c(N)n(Cc2ccccc2)c(=O)[nH]c1=O	nt	13	-2	nt	nt
Nc1nc(Nc2cccc(F)c2)nc2ccccc12	74*	-1	-7	-7	1%
Cc1ccc(OCC(=O)OCC(=O)NC2CC2)cc1C	-3	0	-2	-1	nt
Oc1c(Cl)c(Cl)c2ncccc2c1Cl	55*	-2	-8	nt	9%
O=C(O)c1[nH]c2ccc([N+](=O)[O-])cc2c1-c1ccccc1	53*	-7	9	-1	9%
COc1ccccc1N(C)S(=O)(=O)c1ccc(C(=O)Nc2nccs2)cc1	nt	-4	8	2	nt
Cc1cc(C)c(S(=O)(=O)Nc2nccs2)c(C)c1	12	5	-4	1	nt
CN=C1S/C(=C\c2ccc(O)c(Br)c2)C(=O)N1C	91*	-2	-1	-9	4%
O=C(O)COc1ccc(/C=C/c2ccc3cccc([N+](=O)[O-])c3n2)cc1	66*	-7	13	1	9%
CCC(=O)c1ccc(OCC(=O)OCC(=O)Nc2sccc2C(N)=O)cc1	nt	-4	26	1	nt
CCOc1cc2[nH]c(=S)n(Cc3ccc(C(=O)NCCCN4CCOCC4)cc3)c(=O)c2cc1OCC	-6	9	3	-1	nt
CNC(=O)C1CC(=O)N(c2ccc(OCC(=O)Nc3ccc(F)cc3)cc2)C1 (stereo not drawn)	1	-9	-4	nt	nt
CN(C)CCCN(C(=O)c1ccc(S(=O)(=O)N2CCCCCC2)cc1)c1nc2ccc(F)cc2s1	3	0	18	1	nt
O=C(N/N=C/c1ccccn1)c1cc(-c2ccccc2Cl)n[nH]1	51*	-18	-7	0	9%
SMILES	DYRK1A inh	dFosB activator	Beta2AR agonist	A1 inh	Dyrk1A artifact
COCCNc1ccc([N+](=O)[O-])cc1C(=O)NC1CCCc2ccccc21 (stereo not drawn)	0	-8	4	0	nt
COc1cc(/C=N/N2C(=O)CSC2=S)ccc1O	52*	-1	-13	-1	10%
Cc1cc(N2CCC(C)CC2)nc2cccc(O)c12	51*	-6	-5	0	9%
Cc1cccc(C(C)n2nnc3ccccc32)c1O (stereo not drawn)	57*	3	2	0	7%
CN(C)CCCN(C(=O)c1ccc2ccccc2c1)c1nc2cc3c(cc2s1)OCO3	2	6	24	1	nt
Oc1ccc(NC(=S)N=Nc2c(O)[nH]c3ccc(Br)cc23)cc1	51*	0	15	nt	10%
COc1cccc(CNC(=O)CCCn2nc(C)c3c(C)n(-c4ccc(C)cc4)nc3c2=O)c1OC	-6	-4	-6	0	nt
CCC1NC(C(=O)O)Cc2c1[nH]c1ccccc21 (stereo not drawn)	50*	1	35	0	8%
N#C/C(=C/c1ccc(O)c([N+](=O)[O-])c1)C(=O)Nc1ccccc1	81*	-3	5	-8	9%
O=C(/C=C/c1ccc2c(c1)OCO2)NCCSCc1ccc(Cl)cc1	2	3	-2	0	nt
Nc1ccccc1NC(=O)NC(=O)c1ccccc1	-2	1	-2	-2	nt
O=[N+]([O-])c1cc([N+](=O)[O-])c2oc(-c3ccccc3)c(Br)c2c1O	76*	-27	4	nt	9%
C[C@@H]1O[C@@H](O[C@H]2[C@H](O)[C@@H](O)[C@H](Oc3c(-c4ccc(O)c(O)c4)oc4cc(O)cc(O)c4c3=O)O[C@@H]2CO)[C@H](O)[C@H](O)[C@H]1O	52*	1	5	0	7%
CC(=O)c1cccc(NS(=O)(=O)c2ccc3c(c2)N(C(C)=O)CCO3)c1	-2	0	5	1	nt
N=c1oc2cc(O)ccc2cc1C(=O)Nc1ccc(F)cc1	53*	-3	9	-8	9%
COc1ccc(NC(=O)CSc2nc3ccsc3c(=O)n2CCCCCC(=O)O)cc1	1	1	5	-1	nt
CC(=O)c1nc2ccccc2n1S(=O)(=O)c1ccc(Cl)cc1	83*	3	11	0	7%
CCOCC(=O)Nc1nc2c(s1)C(=O)CC(C)(C)C2	57*	-7	0	0	9%
Cc1ncc(CO)c(/C=N/Nc2ccc(C(F)(F)F)cn2)c1O	50*	-7	-14	0	9%
C(=N\Nc1nc2ccccc2[nH]1)/c1ccccn1	9	-1	-1	nt	nt
COc1cc(C(=O)Nc2nc3ccc4nc(C)sc4c3s2)cc(OC)c1OC	21	6	6	0	nt
Cn1c(-c2ccccc2)c(C=O)c2ccccc21	78*	-10	-8	0	7%
COc1ccc(N2Nc3n[nH]c(N)c3N2)cc1	61*	-7	5	-1	10%
O=C1OCc2cccc3cccc1c23	51*	-1	4	1	8%
CC1CCCC(CC(=O)O)(CC(=O)O)C1 (stereo not drawn)	-8	5	1	0	nt
Cc1cccc(C(=O)NCC(=O)N2CCOCC2)c1	0	-2	3	0	nt
CS(=O)(=O)NCc1ccc(C(=O)O)cc1	-5	-1	4	1	nt
